Assay outcomes as filed in PubChem BioAssay.
TRb SRC2 PPI: TRbeta-SRC2 interaction inhibition | P10828 | TRbeta-SRC2 peptide binding, fluorescence polarization; receptor liganded with 1 µM T3 | Potency, µM (series often up to 106 µM), for the others: top-dose activity change, negative = inhibition, hits mostly inhibitors | AID 1469 | 280,000 compounds, 0.065% hits;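 further: plate controls were bound peptide for no effect and peptide without receptor for full effect; nearly all actives have a fitted effect of over 50% in size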
Target sequence (P10828 whole entry, looked up): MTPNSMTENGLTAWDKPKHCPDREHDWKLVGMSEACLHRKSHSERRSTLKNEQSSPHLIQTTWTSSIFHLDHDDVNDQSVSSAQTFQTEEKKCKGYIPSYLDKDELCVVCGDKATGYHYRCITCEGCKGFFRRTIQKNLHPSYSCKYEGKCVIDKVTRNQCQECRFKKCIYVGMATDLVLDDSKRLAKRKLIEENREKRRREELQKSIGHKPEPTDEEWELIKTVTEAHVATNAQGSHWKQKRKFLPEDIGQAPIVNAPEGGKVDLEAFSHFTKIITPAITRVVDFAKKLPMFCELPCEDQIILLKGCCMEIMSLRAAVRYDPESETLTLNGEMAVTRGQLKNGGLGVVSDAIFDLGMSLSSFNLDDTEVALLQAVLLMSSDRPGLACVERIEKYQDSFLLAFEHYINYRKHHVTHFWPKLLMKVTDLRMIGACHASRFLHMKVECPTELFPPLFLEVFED
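Binding of a 20-amino-acid Texas Red SRC2 peptide (20 nM) to TRb ligand-binding domain (0.6 uM) with agonist T3 at 1 uM was followed by fluorescence polarization after a 5 hr room-temperature incubation.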
TexasRed fluor: Texas Red fluorescence interference in TRb-SRC2 counter-screen; TRb/SRC2 Texas Red total fluorescence interference; Potency, µM (top dose mostly 106 µM), for the others: top-dose fluorescence change, negative = quenching; 280,000 compounds, 0.29% hits; AID 1479; active means well fitted curve in either direction with a large enough effect; inconclusive means small, poorly fitted or top-dose-only effect
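Human TRb ligand-binding domain at 0.6 uM with 20 nM Texas Red SRC2 peptide in Tris buffer containing 1 uM T3 and 5% DMSO, incubated with compound 5 h at ambient temperature. Total fluorescence (555/632 nm) calculated as parallel + 2 × perpendicular.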
Tau FP inhib: inhibitors of human tau fibril formation | P10636 | 280,000 compounds, 0.39% hits | Potency, µM (top dose mostly 57.7 µM), without a hit: top-dose activity, negative = inhibition, hits mostly inhibitors | K18 P301L tau heparin fibrillization, Alexa594 FP, 6 h; further: nearly all actives have a fitted effect of over 55% in size
Target sequence (P10636 561-689 P618L limits assumed): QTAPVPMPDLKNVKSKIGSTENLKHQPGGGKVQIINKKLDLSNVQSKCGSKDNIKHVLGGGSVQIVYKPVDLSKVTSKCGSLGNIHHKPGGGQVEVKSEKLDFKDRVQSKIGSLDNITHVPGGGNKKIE
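Steps: dispense K18 P301L tau (15 uM plus 0.24 uM Alexa 594 tracer, final) in pH 7 sodium acetate; add compound; add heparin (20 uM final); incubate 6 hr, 37 C; add ThT (30 uM final); after 1 hr ambient, read FP.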
Tau fibril ThT: tau fibrillization inhibition (ThT binding); Potency, µM (top dose mostly 57.4 µM), without a hit: at the highest dose activity, negative = inhibition, most hits filed as inhibitors; 270,000 compounds, 2.1% hits; AID 1460; P10636; recombinant tau K18 P301L, heparin-induced fibrillization, ThT fluorescence; further: nearly all actives have a fitted effect of over 55% in size
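Using a mix of unlabeled (15 uM) and Alexa 594-labeled (0.24 uM) tau K18 P301L, heparin-triggered fibrillization over 6 hr at 37 C was scored by ThT fluorescence.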
JMJD2E inh: JMJD2E (human) inhibition | 230,000 compounds, 1.6% hits | B2RXH2 | Potency, µM (top dose mostly 57.1 µM), inactives show at the highest dose activity change, negative = inhibition, hits mostly inhibitors | JMJD2E catalytic domain, FDH-coupled NADH fluorescence (FDH is formaldehyde dehydrogenase) | AID 2147; active means well fitted inhibition curve with a large enough effect, not every such curve was filed as active; inconclusive means small, poorly fitted or top-dose-only effect, or another doubt; inactive means no such curve, though single readings can be large or run the other way;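 further: 0% = wells with enzyme and -100% = buffer wells without enzyme; nearly all actives have a fitted effect of over 50% in size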
Tau fluor counter: counter-screen for tau fibril formation inhibitors. tau K18 P301L Alexa594 fluorescence, heparin fibrillization. 280,000 compounds, 0.93% hits. Potency, µM (doses to about 57.7 µM), for inactives: at the highest dose activity change, negative = decrease; further: nearly all actives have a fitted effect of over 55% in size
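Human tau K18 P301L (15 uM unlabeled, 0.24 uM Alexa 594-labeled) in 100 mM sodium acetate pH 7 with 20 uM heparin, 6 hr at 37 C. ThT 30 uM added, 1 hr ambient; Alexa 594 FP and total fluorescence read at 555/632 nm.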
* marks the source's active call; other numbers are inactive results; ? = inconclusive; · = no result given; [ ] = another dose, or the depositor's remark. Only some compounds are listed: those with a hit (about 3.5% of all), similar ones and a draw of the others. Unless noted, the call rests on the fitted dose curve; in most records, active means well fitted curve in the direction sought with a large enough effect; inconclusive means small, poorly fitted or top-dose-only effect, or another doubt; inactive means no such curve, though single readings can be large; an effect the other way counts as inactive or inconclusive. Unless noted, on the % scale 0 is the no-effect control and ±100 the full control effect; potency means the concentration at half of the fitted maximal effect.

SMILES | TRb SRC2 PPI | TexasRed fluor | Tau FP inhib | Tau fibril ThT | JMJD2E inh | Tau fluor counter
CC(=O)Nc1ccc(N2C(C(C)=O)=NN(c3ccccc3)C2c2cccs2)cc1 (configuration not stated) | -8% | 0% | 0% | ? | -18% | 25µM*[quencher]
Nc1nc(Nc2ccccc2)nc(NCc2ccccc2)c1[N+](=O)[O-] | 2% | -10% | ? | ? | -6% | ?
COc1ccccc1CNc1ncnc2ccc(-c3ccc(N(C)C)cc3)cc12 | 1% | -3% | ? | 11µM* | ? | 10µM*[quencher]
CCOC(=O)C1=C(C)OC(N)=C(C#N)C1c1cccs1 (configuration not stated) | -1% | -1% | ? | -17% | ? | -13%
O=C(c1cnc2n(c1=O)CCS2)N1CCN(C(c2ccccc2)c2ccc(Cl)cc2)CC1 (configuration not stated) | 9% | -4% | ? | ? | 8% | -13%
Cc1cc(C)cc(OCC(=O)Nc2cccc(-c3nc4ccccc4[nH]3)c2)c1 | 3% | -3% | 22µM* | -14% | · | 11µM*[quencher]
Cc1ccc2[nH]c(=O)c(C(c3nnnn3Cc3ccccc3)N3CCc4ccccc43)cc2c1 (configuration not stated) | 10% | 2% | ? | 20µM* | ? | ?
COc1cc(CNc2ccc(O)cc2)cc(Br)c1OCc1ccccc1F | 2% | -3% | ? | 25µM* | -4% | 13µM*[quencher]
COc1ccc(CCNC(=O)CCCOc2ccc(C)cc2)cc1OC | 0%[53 µM] | 1%[53 µM] | 7% | ? | 0% | -1%
COc1cc([N+](=O)[O-])c2nccnc2c1 | -2% | -2% | -1% | -1% | 5% | -3%
CC1=C(C(=O)O)N2C(=O)C(NC(=O)C(N)C3=CCC=CC3)C2SC1 (configuration not stated) | 9% | 0% | ? | ? | ? | -26%
COc1ccc2cc(C(c3nnnn3C3CCCC3)N3CCc4ccccc4C3)c(=O)[nH]c2c1 (configuration not stated) | 5% | 0% | ? | 28µM* | ? | -20%
Cc1cccnc1NC(=S)Nc1ccc(Br)cc1Cl | -6% | 2% | -7% | -11% | ? | -14%
Cc1ccc(/C(N)=N/OC(=O)CCc2ccccc2)cc1 | -8% | 1% | ? | 32µM* | ? | ?
O=[N+]([O-])c1ccc(-c2nc3ccc([N+](=O)[O-])cc3[nH]2)cc1 | -6% | -5% | ? | 2.8µM* | 2% | ?
CCOc1ccc(NC(c2ccccn2)c2oc(CO)cc(=O)c2O)cc1 (configuration not stated) | 4% | -1% | -9% | ? | 22µM* | -11%
O=C1C(Nc2ccccc2)=C(N2CCCCC2)C(=O)c2ccccc21 | 2% | -2% | ? | 18µM* | -7% | -26%
Cc1ccc2nc(CSc3nc(C)cc(C)c3C#N)[nH]c2c1 | -13% | -3% | ? | 13µM* | ? | ?
Cc1ccc(C)c(NC(=O)N(C)CCc2c(C)nn(C)c2C)c1 | 1% | 1% | -4% | 2% | · | -2%
Cc1nnc2n(C3CCCCC3)c(=O)c3c4c(sc3n12)CCC4 | 3% | 1% | 6% | 13µM* | -9% | 14µM*[quencher]
COc1ccc(N2CCN(c3ccc(C(N)=O)cc3[N+](=O)[O-])CC2)cc1 | -4% | -3% | 1% | 4.5µM* | -6% | ?
CCOC(=O)c1cnc2c(-c3ccccc3)c(C)nn2c1N | -5% | -1% | 0% | ? | ? | -10%
CCOC(=O)c1oc2c(O)c(O)ccc2c(=O)c1-c1nncn1-c1ccccc1 | -15% | -2% | -7% | -15% | 7.9µM* | -13%
CN(C)c1ccc(N=Nc2ccc(S(=O)(=O)O)cc2)c2ccccc12 | 2% | -12% | 2% | 5µM* | 0% | ?
COc1ccc(O)c(C(=O)c2cc(C#N)c(=O)n(CC3CCCO3)c2)c1 (configuration not stated) | -17% | 0% | -3% | -18% | -18% | -10%
SMILES | TRb SRC2 PPI | TexasRed fluor | Tau FP inhib | Tau fibril ThT | JMJD2E inh | Tau fluor counter
CCC(=O)Nc1nnc(S(=O)(=O)N2CCc3ccccc32)s1 | 5% | ? | -9% | 18µM* | · | -30%
COc1ccc(-c2noc(CSc3nnc(C)n3-c3cccc(C)c3)n2)cc1 | 1% | 8% | 6% | -12% | · | -5%
O=C(NCCc1ccccc1)c1cc(Nc2ccccc2)nc2ccccc12 | -6% | -1% | ? | -9% | · | ?
O=C(N/N=C/c1cc(Cl)cc([N+](=O)[O-])c1O)C1CC1 | -1% | -2% | 3% | 16µM* | ? | -17%
N#C/C(=C\c1ccc(Oc2ccc(C(F)(F)F)cc2[N+](=O)[O-])cc1)c1nc2ccccc2[nH]1 | -11% | -1% | ? | ? | ? | ?
c1ccc(-c2cn3nc4c(nc3n2)CCCC4)cc1 | -25% | -1% | ? | ? | 32µM* | ?
Cc1cccc(-n2c(SCC(=O)Nc3ccccc3Cl)nc3n[nH]c(C)c3c2=N)c1 | 1% | 0% | -10% | -6% | · | ?
ClCc1nnc(-c2ccccc2)o1 | -1% | -2% | -1% | 6% | 1% | -3%
S=C(NCc1ccc2[nH]c3c(c2c1)CCCC3)Nc1ccccc1 | 0% | -3% | 12% | ? | -7% | 13µM*[quencher]
O=S(=O)(c1ccc2nc(Nc3cccc(F)c3)ccc2c1)N1CCCC1 | 5% | -1% | ? | ? | · | ?
Cc1ccc(S(=O)(=O)c2nc(Nc3ccccc3)sc2Cl)cc1 | -19% | -5% | ? | -1% | 3% | 14µM*[quencher]
CCOC(=O)/C(=N\Nc1ccc(OC)cc1)c1csc(Nc2ccccc2)n1 | -3% | -9% | ? | ? | -10% | 7.1µM*[quencher]
CCOC(=O)C1=C(C)n2c(s/c(=C/c3cccc([N+](=O)[O-])c3)c2=O)=NC1c1ccc(O)c(OC)c1 (configuration not stated) | 1% | -4% | -6% | 14µM* | 6% | ?
CC(=O)c1c(C)oc2c1cc(O)c1ccccc12 | 5% | 0% | 0% | · | 11% | -20%
CCOc1cc(C2C(C(=O)OC)=C(C)NC3=C2C(=O)c2ccccc23)c(Br)cc1O (configuration not stated) | 5% | -3% | 11% | 5µM* | · | 14µM*[quencher]
